Test results taken from PubChem BioAssay (NCI).
Compounds without any hit were thinned out: in the full panel of roughly 83,000, 20% have a hit.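 Cells were grown in 96-well plates and exposed to the test compound at a single concentration for 48 hours; results are reported as percent growth, with values below 10 considered active.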 Activity calls are given as the source filed them.

Assays:
Assay in all cases: NCI-60 one-dose screen, 48 h (100 = growth as untreated, 0 = no growth, -100 = all killed)
Settings in all cases: 10 µM unless noted
[1] = test system: T-47D breast
[2] = test system: BT-549 breast
[3] = test system: MDA-MB-435 melanoma
[4] = test system: SW-620 colon
[5] = test system: MCF7 breast
[6] = test system: HCC-2998 colon
[7] = test system: KM12 colon
[8] = test system: HCT-116 colon

Measured: growth

CCCCCCCCCCCCCCCCCCNCc1ccc(Cl)cc1
inactive: [2] 38.5%
active: [1] 9.34% | [3] -80.3% | [4] -75.8% | [5] -71.2% | [6] -82.8% | [7] -77.2%

O=C1CN(CCN2CC(=O)NC(=O)C2)CC(=O)N1
inactive: [1] 99.2% | [2] 96.6% | [3] 90.4% | [4] 118% | [5] 104% | [6] 112% | [7] 99.5%

OC(COc1ccccc1Cl)CN1CCN(c2ccc(Cl)cc2)CC1 (stereo unspecified)
inactive: [1] 101% | [2] 89.9% | [3] 105% | [4] 108% | [5] 90.2% | [6] 102% | [7] 100%

CCOC(=O)C1=C(N)Oc2cc(OC)ccc2C1c1ccc(F)c(F)c1 (stereo unspecified)
active: [3] -15.8%
inactive: [1] 36.4% | [2] 50.2% | [4] 21.1% | [5] 16.6% | [6] 54.5% | [7] 27%

Fc1cccc(F)c1C#Cc1ccc2cccnc2c1
inactive: [1] 22.3% | [2] 95.6% | [3] 107% | [4] 90.5% | [5] 14.8% | [6] 68.6% | [7] 79.1%

COc1cc(CN(c2ccc(Cl)cc2)C2OC(=O)c3ccccc32)cc(OC)c1OC (stereo unspecified)
active: [3] -45%
inactive: [1] 42.3% | [2] 44.8% | [4] 30.8% | [5] 31.3% | [6] 73.8% | [7] 31.8%

CCCCCCCCCCCCCCCCNc1ccccc1
inactive: [1] 88.6% | [2] 71.7% | [3] 111% | [4] 108% | [5] 90.1% | [7] 88.7%

CCOc1ccc(NC(=O)Nc2cc(C(C)C)ccc2C)cc1
inactive: [1] 77.3% | [2] 114% | [3] 85% | [4] 91.1% | [5] 111% | [6] 59.8% | [7] 75.4%

COc1ccc2c(c1)C(=O)/C(=C/c1ccc(OCC(=O)c3ccc(Cl)cc3)cc1)O2
inactive: [1] 72.2% | [2] 80.5% | [3] 92.8% | [4] 14.2% | [5] 104% | [6] 21.2% | [7] 104%

CC(/C=C/C=C(\C)[C@H](O)[C@H](C)C(=O)O[C@H]1C[C@H](C)C=C2C=C[C@@]3(C)O[C@@H](O)CC(=O)[C@]3(C)[C@H]21)=C\C=C\C(=O)O
active: [1] -12.3% | [2] -21.5% | [3] 8.57% | [4] 9.52% | [5] 3.12% | [6] 7.5% | [7] 0.481%

O=C(Cn1c2ccccc2c2ccncc21)N/N=C/c1c[nH]c2ccccc12
inactive: [1] 90.2% | [2] 94.4% | [3] 33.8% | [4] 34.3% | [5] 37.8% | [6] 87.5% | [7] 60.5%

OCc1cn(-c2ccc(Cl)cc2)nc1-c1ccc(O)cc1
inactive: [1] 85.3% | [2] 86.1% | [3] 88.9% | [4] 112% | [5] 90.4% | [6] 103% | [7] 90.9%

CCN(CC)CCC(C(=O)O)(c1ccccc1)c1ccccc1
inactive: [1] 77.7% | [2] 95.6% | [3] 98.3% | [4] 97.9% | [5] 91.8% | [6] 106% | [7] 100%

CCc1c2cc(Cl)ccc2n2cc(Cc3ccccc3)[nH]c(=O)c12
inactive: [1] 104% | [2] 101% | [3] 102% | [4] 99.4% | [6] 97.1% | [7] 98%

O=C(Nc1ccc(-n2ccc3c(NC(=O)c4ccccc4)nccc32)cc1)Nc1ccc(Cl)c(Cl)c1
active: [3] -58.9% | [4] -64.6% | [5] -91.9% | [8] -94.5% | [7] -49.1%
inactive: [1] 20.7% | [2] 40.3%

O=S(=O)(O)c1ccc(F)cc1
inactive: [1] 98.7% | [2] 101% | [3] 108% | [4] 103% | [5] 97.8% | [6] 105% | [7] 101%

CCC1S/C(=N\N=C(/C)c2cc3ccccc3o2)N(c2ccccc2)C1=O (stereo unspecified)
inactive: [1] 85.1% | [2] 234% | [3] 107% | [4] 106% | [5] 162% | [6] 113% | [7] 114%

Nc1ccc(S(=O)(=O)Nc2ccnn2-c2ccccc2)cc1
inactive: [1] 104% | [2] 116% | [3] 97% | [4] 101% | [5] 101% | [6] 98.8% | [7] 105%

O=C(Cn1c2ccccc2c2ccncc21)N/N=C/c1cc(O)c(O)c(O)c1
inactive: [1] 98.2% | [2] 107% | [3] 111% | [4] 109% | [5] 106% | [6] 105% | [7] 95.3%

CS(=O)(=O)OCC(COS(C)(=O)=O)C(c1ccccc1)c1ccccc1
inactive: [1] 100% | [2] 97.3% | [3] 105% | [4] 99.3% | [5] 101% | [6] 109% | [7] 104%

CC[C@@]1(O)C(=O)OCc2c1cc1n(c2=O)Cc2c-1nc1ccccc1c2/C=N/OC(C)(C)C
inactive: [3] 13.5% | [4] 11.5%
active: [1] 2.25% | [2] -7.82% | [5] 2.42% | [7] 1.96%

Nc1ncnc2c1c(-c1ccc(Oc3ccccc3)cc1)nn2C[C@@H]1SSC[C@H]1O
inactive: [2] 57.9% | [4] 90.4% | [5] 11.4% | [6] 88.4% | [7] 34.8%
active: [1] 3.82% | [3] 8.48%

COc1cc(-c2nc3ccccc3s2)ccc1OCc1nc2n(n1)S(=O)(=O)c1ccccc1N2c1ccccc1
inactive: [1] 101% | [2] 104% | [3] 107% | [4] 102% | [5] 105% | [6] 129% | [7] 101%

COc1ccccc1NC(=O)COc1ccc(/C=C2/Oc3cc4occc4c(OC)c3C2=O)cc1OC
inactive: [1] 86.4% | [2] 93% | [3] 107% | [5] 99.4% | [8] 102% | [6] 106% | [7] 97.8%

O=C(Nc1ccc(-n2cc(-c3ccncc3)c(-c3ccc(O)c(Cl)c3)n2)cc1)c1ccc(Cl)c(Cl)c1
inactive: [1] 36.5% | [2] 29.3% | [3] 27.1% | [5] 28.5% | [8] 12.3% | [6] 33.2% | [7] 24.6%

CC(C)(C)NC(C1=CC(C)(C)c2ccccc2C1=O)c1ccccc1 (stereo unspecified)
active: [1] -71.8% | [2] -32.9% | [3] -25.4% | [5] -63.6% | [8] -99.5% | [6] -31.3% | [7] -29.2%

CSc1ccc(C(=O)C[n+]2cccc(C)c2)cc1
inactive: [1] 90.6% | [2] 104% | [3] 104% | [5] 97.2% | [8] 101% | [6] 115% | [7] 100%

Nc1nc(=S)ss1
inactive: [1] 98.9% | [2] 101% | [3] 102% | [5] 98.3% | [8] 97.3% | [6] 97% | [7] 111%

CCNC(=O)Oc1ccc(/C(=C(/CC)Cc2ccccc2)c2ccc(OCCN3CCOCC3)cc2)cc1
inactive: [1] 20.5% | [2] 69.9% | [3] 49.9% | [5] 22.5% | [8] 41.6% | [6] 79.5% | [7] 37.3%

O=C(CNc1cccnc1)Nc1ccc(C(=O)/C=C/c2ccc(Cl)cc2)cc1
inactive: [1] 89.9% | [2] 89.7% | [3] 68.5% | [4] 74.3% | [6] 86.2% | [7] 69.3%

C=CCn1c(SCC(=O)Nc2ccc(/C(C)=N\O)cc2)nnc1-c1cc(-c2ccc(OC)cc2)nc2ccccc12
active: [1] -4.63%
inactive: [2] 35.6% | [3] 46.1% | [4] 39.4% | [6] 45.8% | [7] 29%

COC(=O)Nc1nc2ccc(Sc3ccccc3)cc2[nH]1
inactive: [1] 60.8% | [2] 49.5% | [5] 21.4% | [8] 15%
active: [3] -45.2% | [7] 3.07%

C[C@H]1C=C(C[C@@H](O)CC#CC#CCCCCC[C@@H](O)[C@H]2CCC(=O)O2)C(=O)O1
inactive: [1] 92.8% | [2] 112% | [3] 111% | [5] 115% | [8] 83.2% | [6] 105% | [7] 110%

CCC1S/C(=N\N=C(/C)c2ccco2)N(c2ccccc2)C1=O (stereo unspecified)
inactive: [1] 107% | [2] 106% | [3] 92.7% | [5] 81% | [8] 68.6% | [6] 112% | [7] 86.1%

CNCCCOc1c(Br)cc(CCNC(=O)/C(Cc2cc(Br)c(OC)c(Br)c2)=N/O)cc1Br
active: [1] -27.5% | [3] -59.6% | [5] -40.3% | [8] -91.6% | [6] -49.5% | [7] -1.14%
inactive: [2] 48%

Cc1c(C(C)(C)C)cc(C(C)(C)C)c2c1CN(C)CO2
inactive: [1] 104% | [2] 110% | [3] 113% | [5] 99.8% | [8] 104% | [6] 101% | [7] 113%
